The campaign covered roughly 59,000 compounds. About 6,200 (11%) were called active. Inconclusive results (about 9%) are left out. Rule as the data show it: active = max dye-equivalent concentration above about 10 nM; inconclusive = mostly about 1.1 nM to 9.6 nM; inactive = weaker than that. Only a selection was taken, and actives are over-represented in it overall.

This experiment is described as follows: qHTS Assay for Spectroscopic Profiling in 4-MU Spectral Region. To be noted: compound autofluorescence, 340/450 nm, 4-MU equivalents; hits give high values. Summed up: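 Intrinsic fluorescence at 340/450 nm (ex/em) was read after 15 min at room temperature in pH 8.0, 100 mM Tris. Each compound concentration expressed as 4-MU-equivalent concentration from a six-point 4-MU standard series on each plate.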
A general note: In qHTS, concentration-response curves come from the screen itself.
With `Cc1ccc(Cc2nc(-c3cccc(C)c3)no2)cc1`, the max dye-equivalent concentration result is “inactive”.
The entry for `CCOC(=O)c1sc(N(Cc2ccccc2)C(=O)CN2C(=O)CN(C)C2=O)nc1C` is “inactive”; for `COc1cc(NC(=O)N2CCOCC2)cc(OC)c1` it is “inactive”.
As for `O=S(=O)(/C=C/c1ccccc1)NCCc1ccccn1`, the max dye-equivalent concentration result was “inactive”.
The result for `O=C(O)C1C2C=CC(C2)C1C(=O)N1CCN(CCO)CC1` (centres undefined) reads “inactive”; that for `COc1ccc(C(c2nnnn2Cc2cccs2)N2CCN(c3ccccc3)CC2)cc1OC` (centres undefined), “inactive”.
Take `CCNc1ncc2ncc(=O)n(CCc3ccccc3)c2n1`: the max dye-equivalent concentration was 75 nM (active).
The entry for `C=CCNC(=O)CCCC(=O)NCC=C` is “inactive”.
The entry for `Cc1cc(=O)oc(C)c1C(=O)NC1CC(C)(C)NC(C)(C)C1` is “inactive”; for `Cc1oc2nc(SCC(=O)NCc3cccnc3)nc(N)c2c1C` it is “inactive”; for `CC(Nc1nc(N2CCCC2)nc2ccccc12)c1ccccc1` (centres undefined) it is 150 nM (active).
On to `COc1ccc(CCNS(=O)(=O)c2ccc(F)cc2)cc1OC`, for which the max dye-equivalent concentration result is “inactive”.
The result for `CCOc1cc(NC(=O)c2ccco2)c(OCC)cc1NC(=O)COc1ccccc1` reads 85 nM (active); that for `COc1ccc(-c2cn3ccsc3n2)cc1`, “inactive”; that for `Cc1noc(C)c1C(=O)Nc1ccccn1`, “inactive”.
The result for `C=CCn1c(C)cc(C(=O)CN2C(=O)c3ccccc3C2=O)c1C` reads “inactive”; that for `c1csc(CN2CCN(Cc3cccs3)C2c2cccs2)c1`, “inactive”; that for `CCOC(=O)C1CCN(C(=O)C2CCN(S(=O)(=O)N3CCCC3)CC2)CC1`, “inactive”.
The result for `CCOC(=O)c1ccc(N2C(=O)CC(Sc3nc(O)c(CC)c(=O)[nH]3)C2=O)cc1` (centres undefined) reads “inactive”.
Regarding `Cc1cc(C)nc(-n2nc(C)cc2NC(=O)c2ccc(Br)o2)n1`, the max dye-equivalent concentration result was “inactive”.
The entry for `CC(c1ccco1)N(C(=O)c1ccc(S(=O)(=O)N2CCCCC2)cc1)c1ccccn1` (centres undefined) is “inactive”; for `Cc1ccc(C(=O)O)cc1S(=O)(=O)NCC1CCCO1` (centres undefined) it is “inactive”; for `Cn1c(=O)c2c(nc(NCCc3ccccc3)n2Cc2ccccc2)n(C)c1=O` it is “inactive”.
Regarding `O=C(c1ccco1)N1CCC[C@@]2(CCN(c3ccccc3)C2)C1`, the max dye-equivalent concentration entry is “inactive”.
In the case of `Cc1ccc(C(=O)COc2cccc(NC(=O)c3ccco3)c2)cc1`, the max dye-equivalent concentration entry was “inactive”.
The entry for `Cc1nc(C)c(C(=O)Nc2ccc(C)c(F)c2)o1` is “inactive”; for `Cc1ccc(-n2ncc3c(N4CCN(c5ccc(F)cc5)CC4)ncnc32)c(C)c1` it is “inactive”.
The result for `Cc1ccc(-c2c3c(=O)n(C)c(=O)n(C)c3cn2-n2cnnc2)cc1` reads “inactive”; that for `N#Cc1nc(-c2ccc(OCc3ccccc3)cc2)oc1NCCCN1CCOCC1`, “inactive”.
Take `Cc1cccc(OCc2nnc(SCn3nnc4ccccc4c3=O)o2)c1`: the max dye-equivalent concentration entry is “inactive”.
For the molecule `CCOc1cccc(-c2nnc3sc(COc4ccc(OC)cc4)nn23)c1`, the max dye-equivalent concentration result was “inactive”.
The entry for `CCOC(=O)C(C(=O)OCC)C(C#N)c1ccccc1` (centres undefined) is “inactive”; for `CCC[C@H]1C(=O)N2C(N(C)C)=Nc3ccc(C)cc3N2C1=O` it is “inactive”.
The result for `CCC(=O)NC(=Nc1nc2ccccc2s1)NC(=O)CC` reads 150 nM (active); that for `O=C(Oc1cccnc1)c1cc2ccccc2oc1=O`, 82 nM (active).
The result for `CC1=C(C(=O)Nc2ccccc2)C(c2cccs2)C(C#N)=C(SCC#N)N1` (centres undefined) reads “inactive”.
With `COc1ccc(OC)c(NC(=O)CN2CCN(C(=O)c3ccco3)CC2)c1`, the max dye-equivalent concentration result was “inactive”.
The figure for `COc1ccc(Cl)cc1NC(=O)c1oc(C)nc1C` is 15 nM (active); for `CCOC(=O)c1ccc(CS(=O)c2ccc(Cl)cc2)o1` (centres undefined) it is “inactive”.
In the case of `CCc1nnc(NS(=O)(=O)c2ccc(NS(=O)(=O)c3ccccc3)cc2)s1`, the max dye-equivalent concentration result is “inactive”.
Take `CCOC(=O)c1sc(=S)n2c1[nH]c(=O)c1ccc(C(=O)OC)cc12`: the max dye-equivalent concentration result was “inactive”.
The result for `O/N=C1\CC2(Cc3nonc31)OCCO2` reads “inactive”.
`Cc1ccccc1C(OCC(O)CN1CCCCC1CCO)c1ccccc1` (centres undefined): the max dye-equivalent concentration entry was “inactive”.
The entry for `Cc1cc(C)c(C#N)c(SCc2ccc3c(c2)OCO3)n1` is “inactive”; for `Cc1cccn2c(=O)c3cc(C#N)c(=NC(=O)c4cccnc4)n(CC4CCCO4)c3nc12` (centres undefined) it is 3400 nM (active).
The entry for `CCN1C(=O)/C(=C\N2CCN(c3ccccc3)CC2)SC1=S` is “inactive”.
For the molecule `CC(C)Cn1c(CCC(=O)O)ccc1-c1cccs1`, the max dye-equivalent concentration was 350 nM (active).
The entry for `COC(=O)c1ccccc1NC(=O)CN(Cc1ccccc1)S(C)(=O)=O` is “inactive”; for `Cc1cc(=O)n2nc(N3CCCC(C(=O)N4CCN(C)CC4)C3)sc2n1` (centres undefined) it is “inactive”.
The entry for `NCC(=O)[C@@H](O)[C@H](O)[C@H](O)CO` is “inactive”; for `N=c1c2c3c(sc2ncn1CCCN1CCOCC1)CCCCC3` it is “inactive”; for `CCOC(=O)c1cc2cc(C)ccc2[nH]1` it is “inactive”.
The entry for `Cc1cc(C(F)(F)F)c(C#N)c(SCC(=O)NC2CC2)n1` is “inactive”; for `Cc1cc(C)c2nc(N3CCCC3)c(C#N)cc2c1` it is 130 nM (active).
